Laboratory results taken from PubChem BioAssay AID1159580 (chemical genetic matrix, 2015).
Hit rate of the full screen: of about 5,500 compounds, about 2,000 (36%) were called active. Not shown: some 18% with an inconclusive outcome. No stated cut-off is given here; in the data, active means normalized growth mostly below about 0.91 (no sharp cut-off); inconclusive means no clear call, values can overlap the other calls; inactive means mostly above about 0.92. Some of the results follow.

Assay: chemical genetic growth profiling, strain panel (AID 1159580);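 further: tested at 20 µM; growth read once vehicle control cultures reached saturation at 30 °C; 1 = growth at the plate median or of vehicle wells; lower values mean less growth of the strain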
Conditions: S. cerevisiae deletion strains, growth OD
[1] = locus YDL101C, strain DUN1, hits give low values
[2] = locus YHR030C, strain SLT2, hits give low values

Measured: normalized growth

CC(C)(C)c1ccc(C(=O)N/N=C\c2cc(Cl)cc(Cl)c2O)cc1
inactive: locus YDR150W, strain NUM1, hits give low values 1.19 | locus YJR075W, strain HOC1, hits give low values 0.996 | locus YLR058C, strain SHM2 (second series), hits give low values 0.97 | locus YMR263W, strain SAP30, hits give low values 0.893 | locus YNL322C, strain KRE1, hits give low values 0.998 | locus YPL055C, strain LGE1, hits give low values 0.858 | locus YPR135W, strain CTF4, hits give low values 0.69
active: locus YAL013W, strain DEP1, hits give low values 0.909 | locus YBR229C, strain ROT2, hits give low values 0.832 | locus YCL061C, strain MRC1, hits give low values 0.818 | [1] 0.852 | locus YEL061C, strain CIN8, hits give low values 0.624 | locus YGR078C, strain PAC10, hits give low values 0.847 | [2] 0.452 | locus YHR087W, strain rtc3, hits give low values 0.872 | locus YJR043C, strain POL32, hits give low values 0.876 | locus YKL190W, strain CNB1, hits give low values 0.316 | locus YLR039C, strain RIC1, hits give low values 0.165 | locus YLR085C, strain ARP6, hits give low values 0.285 | locus YLR262C, strain YPT6, hits give low values 0.182 | locus YML094W, strain GIM5, hits give low values 0.645 | locus YMR219W, strain ESC1, hits give low values 0.83 | locus YNL128W, strain TEP1, hits give low values 0.377 | locus YNL153C, strain GIM3, hits give low values 0.826 | locus YNL298W, strain CLA4 (second series), hits give low values 0.642 | locus YNR030W, strain Alg12, hits give low values 0.617 | locus YPL241C, strain CIN2, hits give low values 0.428

O=C(N/N=C\c1cc(Cl)cc(Cl)c1O)c1ccccc1Oc1ccccc1
active: locus YLR113W, strain HOG1, hits give low values 0.722 | locus YPL256C, strain CLN2, hits give low values 0.818
inactive: locus YAR019C, strain CDC15, hits give low values 0.965 | locus YBL105C, strain PKC1, hits give low values 0.967 | locus YBR135W, strain CKS1, hits give low values 0.981 | locus YBR136W, strain MEC1, hits give low values 0.964 | locus YBR160W, strain CDC28, hits give low values 0.974 | locus YDL017W, strain CDC7, hits give low values 0.975 | locus YDL028C, strain MPS1, hits give low values 0.963 | [1] 0.981 | locus YDL108W, strain KIN28, hits give low values 0.958 | locus YDL132W, strain cdc53, hits give low values 0.955 | locus YDL214C, strain PRR2, hits give low values 0.933 | locus YDR052C, strain DBF4, hits give low values 0.97 | locus YDR054C, strain cdc34, hits give low values 0.96 | locus YDR226W, strain ADK1, hits give low values 0.966 | locus YDR477W, strain SNF1, hits give low values 0.945 | locus YER123W, strain YCK3, hits give low values 0.882 | locus YER133W, strain GLC7, hits give low values 0.949 | locus YFL009W, strain cdc4, hits give low values 0.958 | locus YFL029C, strain CAK1, hits give low values 0.953 | locus YFR003C, strain YPI1, hits give low values 0.961 | locus YFR019W, strain FAB1, hits give low values 0.946 | locus YFR028C, strain CDC14, hits give low values 0.962 | locus YGR040W, strain KSS1, hits give low values 0.934 | locus YGR052W, strain FMP48, hits give low values 0.929 | locus YGR092W, strain DBF2, hits give low values 0.885 | [2] 0.855 | locus YHR079C, strain IRE1, hits give low values 0.917 | locus YHR082C, strain KSP1, hits give low values 0.916 | locus YHR205W, strain SCH9, hits give low values 0.844 | locus YIL147C, strain SLN1, hits give low values 0.967 | locus YJL095W, strain BCK1, hits give low values 0.871 | locus YJL128C, strain PBS2, hits give low values 0.921 | locus YJL157C, strain FAR1, hits give low values 0.939 | locus YJR016C, strain ILV3, hits give low values 0.974 | locus YJR066W, strain TOR1 (second series), hits give low values 0.939 | locus YJR066W, strain TOR1, hits give low values 0.933 | locus YKL048C, strain ELM1, hits give low values 0.895 | locus YKL067W, strain YNK1, hits give low values 0.901 | locus YKL101W, strain HSL1, hits give low values 0.89 | locus YKL193C, strain SDS22, hits give low values 0.965 | locus YKL203C, strain TOR2, hits give low values 0.969 | locus YLR133W, strain CKI1, hits give low values 0.926 | locus YLR403W, strain SFP1, hits give low values 0.925 | locus YML070W, strain DAK1, hits give low values 0.891 | locus YMR001C, strain CDC5, hits give low values 0.961 | locus YMR205C, strain PFK2 (second series), hits give low values 0.913 | locus YMR277W, strain FCP1, hits give low values 0.971 | locus YNL006W, strain LST8, hits give low values 0.982 | locus YNL020C, strain ARK1, hits give low values 0.906 | locus YNL161W, strain CBK1, hits give low values 0.971 | locus YNL183C, strain NPR1, hits give low values 0.88 | locus YNL207W, strain RIO2, hits give low values 0.945 | locus YNL222W, strain SSU72, hits give low values 0.971 | locus YNL307C, strain MCK1 (second series), hits give low values 0.906 | locus YOL078W, strain AVO1, hits give low values 0.975 | locus YOL136C, strain PFK27, hits give low values 0.913 | locus YOR061W, strain CKA2, hits give low values 0.905 | locus YOR119C, strain RIO1, hits give low values 0.922 | locus YOR231W, strain MKK1, hits give low values 0.91 | locus YOR329C, strain SCD5, hits give low values 0.976 | locus YPL031C, strain PHO85, hits give low values 0.938 | locus YPL153C, strain RAD53, hits give low values 0.924 | locus YPL204W, strain HRR25, hits give low values 0.919 | locus YPL209C, strain IPL1, hits give low values 0.982 | locus YPR025C, strain CCL1, hits give low values 0.966 | locus YPR106W, strain ISR1, hits give low values 0.968 | locus YPR111W, strain DBF20, hits give low values 0.952 | strain NNK1, hits give low values 0.959 | strain TSCII, hits give low values 0.967
